# From PubChem BioAssay
# ERb coact inh: ER-beta (human) coactivator binding inhibition | Q92731 | TR-FRET ER-beta LBD / SRC1-Cy5 peptide binding; receptor agonist-loaded with 1 µM estradiol | inhibition, % at 25.6 µM | 86,000 tested, 1.3% active | AID 633;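 active = compounds whose percent inhibition of the receptor-coactivator binding signal exceeds about 50% in the single-dose screen, limit read from the data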;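 also: 0% = receptor plus peptide wells without compound and 100% = peptide-only wells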
# ERa coact pot: enhances coactivator binding to human estrogen receptor alpha. 86,000 tested, 1.3% active. TR-FRET ERalpha-LBD/SRC-Cy5 coactivator binding, 2 h; 100 = basal binding, no effect. coactivator binding (% of control), % at 25.6 µM. P03372; in the data active = activity above about 200%;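 also: binding measured in presence of low estradiol as agonist stimulus; 0% = peptide alone without receptor and 100% = receptor with peptide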
# Target sequence (P03372 whole entry, looked up, the tested form may be a part): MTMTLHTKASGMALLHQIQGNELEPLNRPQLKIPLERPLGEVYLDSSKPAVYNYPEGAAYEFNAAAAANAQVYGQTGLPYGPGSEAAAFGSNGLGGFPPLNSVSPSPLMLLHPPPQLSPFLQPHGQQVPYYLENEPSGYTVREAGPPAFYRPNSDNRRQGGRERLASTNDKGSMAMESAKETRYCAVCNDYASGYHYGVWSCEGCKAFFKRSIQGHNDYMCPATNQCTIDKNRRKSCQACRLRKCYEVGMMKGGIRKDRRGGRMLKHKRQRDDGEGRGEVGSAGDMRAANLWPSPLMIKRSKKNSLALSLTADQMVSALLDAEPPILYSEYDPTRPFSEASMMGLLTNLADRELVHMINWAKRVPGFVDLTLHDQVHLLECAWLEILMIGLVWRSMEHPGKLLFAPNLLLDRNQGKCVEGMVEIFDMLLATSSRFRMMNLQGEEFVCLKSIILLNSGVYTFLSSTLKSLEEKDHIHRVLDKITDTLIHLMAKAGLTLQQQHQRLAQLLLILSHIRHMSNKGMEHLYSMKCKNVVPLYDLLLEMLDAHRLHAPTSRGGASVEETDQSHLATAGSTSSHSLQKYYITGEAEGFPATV
# Smad3 inh: inhibitors of human Smad3 transcription factor binding | P84022 | TR-FRET Smad3/Dy647-FoxH1 peptide binding, europium anti-His | inhibition, % at 25 µM | 88,000 tested, 0.29% active | AID 630;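 active = compounds that reduce the energy-transfer binding signal between the protein and its labelled peptide by more than half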;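 also: 0% = Smad3 plus labelled peptide maximal FRET and 100% = peptide-only background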
# Calb biofilm kill: kills Candida albicans biofilms; C. albicans biofilm + clotrimazole, Alamar Blue; inhibition, % at 6 µM; 85,000 tested, 0.14% active; AID 834;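 active = inhibition above 20%; inactive = inhibition below 20%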;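 also: preformed 24 hr biofilms exposed to compound for 48 hr; 0% = biofilm without compound and 100% = blank killed by clotrimazole plus chlorhexidine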
# ERa SRC1 inh: blocks coactivator binding to human estrogen receptor alpha; P03372; TR-FRET ER-alpha LBD / SRC-1 peptide, estradiol-bound; inhibition, % at 25.6 µM; 86,000 tested, 1.7% active; in the data active = inhibition above about 50%;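 also: 0% = receptor plus peptide control and 100% = peptide only without receptor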
# MT1-MMP txn act: MT1-MMP promoter transcription activation; HT1080 MT1-MMP promoter luciferase reporter, luminescence, overnight; stronger effect = higher value; activation factor at 10 µM; 86,000 tested, 0.16% active;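 active = activation factor of at least 2 for MT1-MMP transcription at 10 µM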
# The depositor's hits bear a star; . = not tested or not shown; [ ] = remark or other dose. Only some compounds are listed: those with a hit (about 3.8% of all), similar ones and a draw of the others.
SMILES,ERb coact inh,ERa coact pot,Smad3 inh,Calb biofilm kill,ERa SRC1 inh,MT1-MMP txn act
CCOC(=O)c1sc(NC(=O)C2CCCO2)c(C(=O)OCC)c1C (configuration not stated),49,73,-4,5,57*,1.3
CCN1CCc2nc(SCC(=O)Nc3ccc(OC)cc3)c(C#N)cc2C1,5,11,-8,3,39,1.1
O=C(Nc1ccc2c(c1)nc1n2CCOC1)c1ccco1,-12,122,-4,6,2,1.4
O=C(CN1CCCc2ccccc21)NC(=O)NCc1ccco1,30,75,-3,12,32,1.2
CC(C)(C)c1ccc(-c2nc(C#N)c(NCc3ccncc3)o2)cc1,-9,136,7,2,-11,2*
CCC(=O)c1ccc(OC(=O)c2ccc(Br)o2)cc1,-1,124,0,5,3,1
COc1ccc(Cc2nnc(SCC(=O)c3ccc(OC)cc3)o2)cc1,-11,112,3,2,-7,1.1
Cc1ccc(-c2nn(CC(=O)NCc3cc(-c4nn(C)c(=O)c5ccccc45)ccc3C)c(=O)c3ccccc23)cc1,64*[fluorescence artefact?],66,-59,1,88*[fluorescence artefact?],1
COC(=O)C1=C(C)NC(=O)NC1c1cccc(OC)c1OCc1ccccc1 (configuration not stated),-25,99,15,4,13,1.1
Cn1c(Cn2c(=O)sc3ccccc32)nnc1SCC(=O)Nc1ccc(Cl)cc1,-5,231*[fluorescence artefact?],3,2,-4,1
c1ccc(B2OC[C@@H]3OB(c4ccccc4)O[C@H]([C@@H]4COB(c5ccccc5)O4)[C@H]3O2)cc1,.,.,0,.,.,.
Nc1ccc(S(=O)(=O)NCc2nccs2)cc1,.,.,6,.,.,.
COC(=O)c1ccc(C(/C=C/[C@@H](C)C(=O)NCc2ccc(OC)c(O)c2)NC(=O)OCc2ccccc2)cc1 (some centres not stated),.,.,.,.,.,1.1
COc1ccc(NC(=O)COC(=O)CCCc2c[nH]c3ccccc23)cc1OC,-10,98,-5,5,-5,1.3
CCN(CC)c1ccc(-c2nn3c(-c4n[nH]c5c4CCC5)nnc3s2)cc1,-2,152,14,2,9,0.7
O=C(NCSc1ccnc(SCNC(=O)c2ccccc2)n1)c1ccccc1,10,252*,-5,9,-6,1.2
Cc1ccc2nc(SCC(=O)Nc3cc(C)on3)[nH]c2c1,26,107,-8,4,9,1.1
CC(=O)O[C@]1(C)N=NC2(CCCCC2)O1,.,.,-7,.,.,.
CC(C)c1[nH]nc2c1C(c1cccc(OC(=O)N3CCOCC3)c1)C(C#N)=C(N)O2 (configuration not stated),.,.,.,.,.,1.2
NC(=O)c1c(NC(=O)CSc2nnc(-c3ccco3)n2-c2ccccc2)sc2c1CCC2,82*[fluorescence artefact?],28,14,4,94*[fluorescence artefact?],1.1
COc1ccc(N2CC(C(=O)O)CC2=O)cc1 (configuration not stated),71*,107,-3,2,-23,1.1
Cc1cc(C(F)(F)F)c2c(N)c(C(=O)Nc3cc(C)on3)sc2n1,20,214*[fluorescence artefact?],41,3,2,1.6
CC(C)(C)NC(=O)c1cccc(NC(=O)c2ccc(NC(=O)c3ccco3)cc2)c1,6,95,8,6,11,1
COc1ccc(-c2nnc3sc(CN4C(=O)c5ccccc5C4=O)nn23)cc1,8,227*,-30,6,16,1.1
CC(C)=C[C@H]1[C@H](COC(=O)c2cc3c(cc2Cl)OCO3)C1(C)C,.,.,5,.,.,.
SMILES,ERb coact inh,ERa coact pot,Smad3 inh,Calb biofilm kill,ERa SRC1 inh,MT1-MMP txn act
O=C(Nc1ccc(N2CCOCC2)c(Cl)c1)c1cc2ccccc2o1,-4,95,-6,-4,-7,2.1*
CCCCN1C2CCCC1CC(NC(=O)C1CCCCC1)C2 (configuration not stated),0,114,-8,3,1,1.2
Cc1cccc(C)c1NC(=O)Nc1ccc(S(N)(=O)=O)cc1,.,.,0,.,.,.
CCN=C1SC(CC(=O)NC(C)C)C(=O)N1CC (configuration not stated),-26,853*[fluorescence artefact?],-3,5,3,1.2
CC(=O)N1CC=CC1(C)C(=O)NCC1CC1 (configuration not stated),.,.,.,.,.,0.9
COc1ccccc1NC(=O)NC(N)=O,74*,103,-13,6,6,1
S=c1nc(-c2nc(=S)[nH]c3c2CCCCCCCCCC3)c2c([nH]1)CCCCCCCCCC2,.,.,-2,.,.,.
COc1ccc(-c2c(C#N)c(SCC(=O)Nc3ccccc3)nc3c2CCCC3)cc1,28,147,-2,6,14,1
CC(C)(C)c1nnc2sc(SC/C(O)=C(\C#N)c3nc4ccccc4[nH]3)nn2c1=O,62*,69,11,-2,69*[fluorescence artefact?],1.2
C[C@@H](C(=O)N[C@@H](CO)Cc1ccccc1)[C@H]1C[C@]1(C)[C@H](NC(=O)OCc1ccccc1)c1ccccc1,.,.,.,.,.,1.2
O=C(NCc1ccco1)c1ccc(Cn2c(=O)c3ccccc3n(Cc3cccc(F)c3)c2=O)cc1,47,24,-5,1,67*[fluorescence artefact?],1.1
Cc1cc(Cl)cc(C)c1OCCCCN1CCOCC1,1,115,9,6,67*,1.2
Cc1cc(C)nc(NC(=O)CSc2nn(C)c(=S)s2)n1,33,47,8,6,65*,1.1
O=C(NCCc1ccccc1)C(NS(=O)(=O)c1cccc2nsnc12)c1ccccc1 (configuration not stated),.,.,.,1,.,1.3
N#C/C(=C\NC(=S)c1ccncc1)c1nc2ccccc2s1,.,.,3,.,.,.
COc1ccccc1NC(=O)NC(=O)N(C(C)C)S(C)(=O)=O,-9,94,5,5,1,1.1
CCCn1cc(SCC(=O)NCc2ccco2)c2ccccc21,-16,123,-17,-5,-7,1.2
O=C1c2ccccc2C(=O)N1Cc1nc2ccccc2c(=O)n1Cc1ccco1,58*[fluorescence artefact?],249*,-8,5,59*[fluorescence artefact?],1.1
Cc1ccc2cc3cc(C(=O)NCc4ccc5c(c4)OCO5)oc3nc2c1,35,125,9,9,51*[fluorescence artefact?],0.9
O=C(N/C=N/OCc1ccc(Cl)cc1Cl)NOCc1c(Cl)cccc1Cl,30,213*,-1,11,26,.
CCc1nc(SCC(=O)c2cccs2)c2oc3ccccc3c2n1,-9,224*,-16,0,-5,1
C[C@@H]1CCCN(CP(=O)(c2ccccc2)c2ccccc2)C1,.,.,-5,.,.,.
Cc1cc(C)n(-c2nc(Nc3ccccc3)nc(-n3nc(C)cc3C)n2)n1,55*[fluorescence artefact?],248*,17,1,63*[fluorescence artefact?],1.2
Cc1cc(C)c(C(=O)COc2cccnc2[N+](=O)[O-])cc1C,89*,54,1,4,55*[fluorescence artefact?],1.1
Cc1ccc(NC(=O)COc2ccc(/C(N)=N/O)cc2)cc1C,.,.,.,6,.,.
O=C(COc1ccc(Br)cc1)Nc1ccc(-c2nnc(-c3ccco3)o2)cc1,3,268*[fluorescence artefact?],-5,4,4,1.1
O=C(c1ccc2nc(-c3ccco3)c(-c3ccco3)nc2c1)N1CCN(c2ncccn2)CC1,86*[fluorescence artefact?],26,17,6,76*[fluorescence artefact?],1.1
COc1ccc2ccccc2c1/C=C/C(=O)c1ccccc1,.,.,-18,.,.,.
